In PubChem BioAssay (NCATS):
Several values for one entry are separate records, joined by “and”; a condition that tells them apart may be missing. Equal values may be shown once. Inconclusive results are not listed. Activity calls are given as the source filed them. The call rests on the fitted dose curve; in most records, active means well fitted inhibition curve with a large enough effect; inconclusive means small, poorly fitted or top-dose-only effect; inactive means no such curve, though single readings can be large or run the other way.

Experiment: Primary qHTS for inhibitors of nuclear receptor binding SET domain protein 2 (NSD2) in an RCH-ACV wild type WT cells (2C) (AID 1645877); further: nearly all actives have a fitted effect of over 70% in size
Conditions: RCH-ACV (leukaemia line) NSD2 WT (2C) viability, CellTiter-Glo, 72 h; series mostly up to 44.9 µM
Potency means the concentration at half of the fitted maximal effect.

Q: For `COCC(=O)NC/C=C/c1ccc2ncnc(Nc3ccc(Oc4ccc(C)nc4)c(C)c3)c2c1`, which Potency is on record?
A: 16.3 µM (active)

Q: For `Cc1c(NC(=O)OCC2COCCN2)cn2ncnc(Nc3ccc4c(cnn4Cc4cccc(F)c4)c3)c12` (stereo unspecified), which Potency is on record?
A: 16.3 µM (active) and 16.6 µM (active)

Q: With `N#CC(CCCN1CCC(O)(c2ccc(Cl)cc2)CC1)(c1ccccc1)c1ccccc1` as the compound, how does the Potency read?
A: 6.49 µM (active)

Q: With `CN1CCC(c2cn(C)c3ccc(OS(=O)(=O)c4c(F)cccc4F)cc23)CC1` as the compound, how does the Potency read?
A: 23 µM (active)

Q: With `Cc1csc2c(N[C@@H](C)CN3CCN(S(=O)(=O)c4ccc(Cl)c(Cl)c4)CC3)ncnc12` as the compound, how does the Potency read?
A: 8.17 µM (active)

Q: Which Potency does the source give for `O=C(COc1ccc2ccccc2c1Br)Nc1cccnc1` here?
A: inactive

Q: With `Cc1csc(N(C(=O)CSc2ccc(-c3ccccc3)nn2)C2CC2)n1` as the compound, how does the Potency read?
A: inactive

Q: With `Cc1cc(N2CCN(C(=O)Oc3ccc(-c4ccccc4)cn3)CC2)c2ccccc2n1` as the compound, how does the Potency read?
A: 12.9 µM (active)

Q: For `COc1ccc(CNc2nc(N(CCO)CCO)nc3c2ncn3C(C)C)cc1`, which Potency is on record?
A: 5.25 µM (active)

Q: For `CCOC(=O)N1c2ccc(C(F)(F)F)cc2C(N(Cc2cc(C(F)(F)F)cc(C(F)(F)F)c2)C(=O)OC)CC1CC` (stereo unspecified), which Potency is on record?
A: inactive

Q: Which Potency does the source give for `Cc1ccc(F)cc1S(=O)(=O)N[C@@H]1CCN(Cc2ccc(OC(C)C)cc2)C1` here?
A: 18.3 µM (active)

Q: Which Potency does the source give for `COc1cc2c(cc1NS(=O)(=O)c1ccc(Br)cc1C)n(C)c(=O)n2C` here?
A: 7.28 µM (active)

Q: With `CC(=O)c1ccc2c(c1)[C@H](NC(=O)c1ccc(F)c(Cl)c1)[C@H](O)C(C)(C)O2` as the compound, how does the Potency read?
A: inactive

Q: With `CN(C)CCN(Cc1ccc(-c2ccc(CNCCc3ccccc3)cc2)cc1)C(=O)CCC1CCCC1` as the compound, how does the Potency read?
A: 2.3 µM (active)

Q: With `CNC(C)C(=O)NC(C(=O)N1CCCC1C(=O)Nc1snnc1-c1ccccc1)C1CCCCC1` (stereo unspecified) as the compound, how does the Potency read?
A: inactive

Q: Which Potency does the source give for `COc1ccc(-c2ccc3c(N4CCOCC4C)nc(N4CCOCC4C)nc3n2)cc1CO` (stereo unspecified) here?
A: 0.0515 µM (active)

Q: With `CNc1nc(NCc2ccc(NS(C)(=O)=O)cc2Cl)cc(-c2ccccn2)n1` as the compound, how does the Potency read?
A: 7.28 µM (active)

Q: Which Potency does the source give for `Nc1ncnc2c1c(-c1ccc(Oc3ccccc3)cc1)nn2[C@@H]1CCCNC1` here?
A: 2.3 µM (active)

Q: With `CCn1c(=O)c(-c2ccc(-c3cncs3)cc2Cl)cc2cnc(Nc3ccc(N4CCN(C)CC4)cc3)nc21` as the compound, how does the Potency read?
A: 2.59 µM (active)

Q: For `CCCCNc1ncc(C(=O)NCc2ccc(-n3ccnc3)cc2)c(NC2CCC(O)CC2)n1` (stereo unspecified), which Potency is on record?
A: 4.59 µM (active)

Q: With `Oc1ccc(-c2cnc3ccc(NCc4ccco4)nn23)cc1` as the compound, how does the Potency read?
A: 1.83 µM (active)

Q: Which Potency does the source give for `Cc1cc(-c2cnc(N)c3c(-c4ccc5scnc5c4)csc23)n(C)n1` here?
A: 5.78 µM (active)

Q: With `NS(=O)(=O)Nc1ncnc(OCCOc2ncc(Br)cn2)c1-c1ccc(Br)cc1` as the compound, how does the Potency read?
A: 11.5 µM (active)

Q: With `C#CCNCc1cc2cc(OCc3ccccc3)ccc2[nH]1` as the compound, how does the Potency read?
A: inactive

Q: For `Cc1cc(C(=O)Nc2cc(Nc3ccc4c(/C=C/c5ccccn5)n[nH]c4c3)ccc2F)n(C)n1`, which Potency is on record?
A: 9.16 µM (active) and 7.42 µM (active)

Q: Which Potency does the source give for `CNc1ccc([N+](=O)[O-])c(Nc2ccc3[nH]ncc3c2)n1` here?
A: 7.28 µM (active)
